The source of these data is ChEMBL document CHEMBL4513216, “Probing the Open Global Health Chemical Diversity Library for Multistage-Active Starting Points for Next-Generation Antimalarials” (ACS Infect Dis, 2020).

Screen size: about 65,000 compounds; about 2,100 (3.2%) showed an effect of 50% or more. The median lay at about -52%. The entries come from a sample that favours strong results as a whole.

The test system of the assay is Plasmodium falciparum. Nature of the assay: Screen against P. falciparum Asexual Blood Stage (ABS), at 5uM. In kind it is functional, Dd2. The note with it: tested at 5 uM.
Regarding `CO[C@@H]1CC[C@H]2[C@H]1OCCN2Cc1ccccn1`, the INHIBITION is listed as -64.6%.

Take `O=C1CSC(c2ccc(F)c(Cl)c2)c2c(n(C3CCOCC3)[nH]c2=O)N1` (configuration not stated): the INHIBITION amounted to -35.3%.

For the molecule `CN1CCN(Cc2cccc(C#N)c2)Cc2cccnc21`, the INHIBITION was -71%.

Turning to `O=C(c1cn(Cc2ccccc2)c2ncccc12)N1CCOCC1`, the INHIBITION is given as -68.2%.

Take `CCC(O)CN1CCN(C(=O)Cc2ccc(C)nc2)CC1` (configuration not stated): the INHIBITION was 36.3%.

For the molecule `Nc1nc(N)c2c(n1)OC1(CCN(Cc3nccs3)C1)C2` (configuration not stated), the INHIBITION was -96%.

For the molecule `c1cc(CN2CC[C@@H]3CN(c4cnccn4)C[C@@H]3C2)ccn1`, the INHIBITION is on record as -72.2%.

For `COc1ccc(-n2cccn2)c(CN2CCOCC(CN(C)C)C2)c1` (configuration not stated), the INHIBITION is 78.4%.

For `COC(=O)NCCC(=O)NC(C)Cc1ccccc1Br` (configuration not stated), the INHIBITION was -138%.

Regarding `Cc1ccc(C(=O)N2C[C@H]3CN(Cc4csc(C)n4)C[C@H]3C2)cn1`, the INHIBITION was -173%.

Consider `COc1ccc2c(ccn2CCN)c1`, for which the INHIBITION was 26.1%.

With `CCC(CN1CCN(C)CC1)NC(=O)C1(c2cccc(F)c2)CC1` (configuration not stated), the INHIBITION is reported as 77.1%.

For `Cn1cc(CN2C[C@@H]3[C@@H](C2)OCC(=O)N3Cc2ccncc2)cn1`, the INHIBITION is on record as -72.9%.

`CN(C[C@@H]1CCC[C@@H]2CN(Cc3cccnc3)C[C@@H]21)C1CC1`: the INHIBITION is reported as 56.5%.

With `Cc1ccccc1OCC(=O)N1CCN(C2CCOC2=O)CC1` (configuration not stated), the INHIBITION is listed as -28.3%.

For `CC(C)N1CCO[C@H]2CN(C(=O)Cc3ccsc3)C[C@H]21`, the INHIBITION was -23.1%.

Turning to `Cc1cnn(CC(C)NCc2cccnc2)c1` (configuration not stated), the INHIBITION worked out at -41.2%.

Turning to `COc1ccc(-c2ccccc2CCN)c(OC)c1`, the INHIBITION was 81.6%.

`COc1ccc(CNC(C)c2ccccc2Cl)c(OC)c1OC` (configuration not stated): the INHIBITION was 75.6%.

Consider `Cc1ccc([C@]2(O)CC[C@H]3CN(Cc4ccncc4)C[C@H]32)nc1`, for which the INHIBITION turned out to be -23.8%.

Consider `Cc1noc([C@@H]2C[C@H]3CN(Cc4cc(C)on4)C[C@H]3O2)n1`, for which the INHIBITION is recorded as -92.2%.

Take `NC(=O)c1cccc2nc([C@H]3CCN(Cc4ccccn4)C3)[nH]c12`: the INHIBITION was 95.1%.

Consider `Cc1noc(C)c1CN1CCCC2(C1)CN(c1nncs1)CCO2` (configuration not stated), for which the INHIBITION is on record as -18.9%.

On to `Cc1cnn(CCNCc2ccccc2OCc2cccnc2)c1`, for which the INHIBITION amounted to 71.5%.

For the molecule `Cc1nn(C)c(N(C)C)c1CNC(C)Cc1c(F)cccc1F` (configuration not stated), the INHIBITION is listed as -5.23%.

Regarding `c1cc(CN2C[C@@H]3OCCN(CCN4CCCC4)[C@@H]3C2)ccn1`, the INHIBITION is reported as -104%.

For the molecule `Cc1cc(CNc2nccc(N)n2)c2[nH]c(C)c(C)c2c1`, the INHIBITION worked out at 79.5%.

With `COc1ccc(CCNCc2c(C)nn(C)c2N(C)C)cc1OC`, the INHIBITION was found to be 21.4%.

Turning to `CCC(O)CN1CCN(C(=O)Cc2c(C)nc(C)[nH]c2=O)CC1` (configuration not stated), the INHIBITION is -143%.

Regarding `NCC1CCN(c2nc(C3CCCC3)nc3c2CCNCC3)C1` (configuration not stated), the INHIBITION worked out at 93.5%.

With `COC(=O)c1cc(OCC2CCC2)cc(C(=O)N[C@@H]2CNCC[C@H]2O)c1`, the INHIBITION was 90.1%.

Consider `Cc1ccc(CN2C[C@@H]3CCCO[C@@H]3[C@H](N(C)Cc3ccco3)C2)s1`, for which the INHIBITION is reported as 74.2%.

Consider `O=C(NCCc1ccccc1)NCCN1CCC(c2cccs2)CC1`, for which the INHIBITION is on record as 77.6%.

Regarding `FC1(F)CCN(Cc2cccnc2)CC12CCN(c1ccccc1)C2` (configuration not stated), the INHIBITION amounted to 85.3%.

Consider `Cc1cc2c(c(-c3c[nH]c(C)n3)c1)OC(CN)C2` (configuration not stated), for which the INHIBITION was determined as 80.1%.

As for `Cc1cc(C)cc(OCC(=O)N2CCCN(CC(N)=O)CC2)c1`, the INHIBITION is -21.7%.

With `O=C(Nc1ccccc1)[C@H]1CN2CCC1C[C@@H]2Cn1cc(CO)nn1` (some centres not stated), the INHIBITION was -50.4%.

Regarding `Cc1ccccc1C1(CN)CCCCC1`, the INHIBITION is 91%.

As for `Cc1noc(C)c1CN1CCO[C@H]2CN(Cc3cncn3C)C[C@H]21`, the INHIBITION is recorded as -42.6%.

Take `CCc1nc(CNC(C)Cn2cccn2)cs1` (configuration not stated): the INHIBITION is -78.5%.

On to `O=C1CO[C@@H]2CN(Cc3cccs3)C[C@H]2N1Cc1cccnc1`, for which the INHIBITION turned out to be -28.4%.

In the case of `CCC(C)N1CCC(Oc2ccc(C(=O)NCCN(C)C)cc2Cl)CC1` (configuration not stated), the INHIBITION came out at 79.7%.

`c1ccc(CN2CC[C@H]3CO[C@H](CNc4ncccn4)[C@H]3C2)nc1`: the INHIBITION is -30.4%.

As to `Cc1cccc(CN2C(=O)C[C@H]3[C@@H]2CCN3Cc2cccs2)n1`, the INHIBITION was -76.6%.

Regarding `COc1ccccc1CC(C)N(C)CCS(C)(=O)=O` (configuration not stated), the INHIBITION came to 1.1%.

As to `O=C1C[C@@H]2CC[C@H](CN1)N2C1CSCCSC1`, the INHIBITION is -45.6%.

In the case of `Cc1cc(CNC2(c3ccccc3)CCCCC2)no1`, the INHIBITION is listed as 44.9%.

For the molecule `Cc1cc(CN2CCO[C@H]3[C@H](OCc4csc(C)n4)CC[C@@H]32)no1`, the INHIBITION is -73.3%.

On to `O=C(Cc1ccc(F)cc1)N1CCN(CC(O)C2CC2)CC1` (configuration not stated), for which the INHIBITION was determined as 1.79%.

Regarding `c1cnc(N2CCCC3(CCN(CC4CC4)C3)C2)nc1` (configuration not stated), the INHIBITION is on record as 61.1%.

On to `Cc1ccc(CN2C[C@@H]3CN(c4ncc(F)cn4)C[C@@H]3C2)cc1`, for which the INHIBITION turned out to be -37%.

For the molecule `COCCCNC(=O)c1cn(C(C)(C)C)c2ncccc12`, the INHIBITION is -71.7%.
